Assay results: PubChem BioAssay (NCATS)
Records with an inconclusive call do not appear. More than one record can exist for a structure, and the calls need not agree. Activity calls are given as the source filed them. Calls come from the whole dose curve; as a rule, active = well fitted curve in the direction sought with a large enough effect; inconclusive = small, poorly fitted or top-dose-only effect, or another doubt; inactive = no such curve, though single readings can be large; an effect the other way counts as inactive or inconclusive.

System: Tov112D
Assay: Primary qHTS to identify gynecologic anti-cancer compounds using libraries of approved drugs and bioactive compounds (AID 1345084); note: nearly all actives have a fitted effect of over 55% in size; note: potency is the fitted concentration of half-maximal effect
Conditions: Gynecologic cancer cell panel viability, ATPlite luminescence, 48 h; series mostly up to 57.5 µM; activity change, negative = cytotoxicity: at the top concentration
How it was run: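 Measured: luminescence after ATPlite addition (15 min, RT). Exposure: 48 h, 37 C, 5% CO2.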
% is set by controls: 0 for no effect and ±100 for the full control effect.

Row | SMILES | activity change, negative = cytotoxicity | Potency
1 | COc1ccc(C(=O)O[C@H]2C=COC=C3C=C4C(=O)N(C)C(=S)C(=O)N4[C@@H]32)cc1Oc1cc(C=O)ccc1O | -15.1% [at 25.3 µM] (inactive) | –
2 | C=C1C(=O)O[C@@H]2[C@H]1CC[C@H](C)[C@]1(CCC(=O)O1)C2(C)O (stereo partly specified) | 1.24% (inactive) | –
3 | C=C(NC(=O)C(=C)NC(=O)c1csc(C2=NC3c4csc(n4)C4NC(=O)c5csc(n5)C(C(C)(O)C(C)O)NC(=O)C5CSC(=N5)/C(=C/C)NC(=O)C(C(C)O)NC(=O)c5csc(n5)C3(CC2)NC(=O)C(C)NC(=O)C(=C)NC(=O)C(C)NC(=O)C(C(C)CC)NC2C=Cc3c(C(C)O)cc(nc3C2O)C(=O)OC4C)n1)C(N)=O (stereo unspecified) | -28.8% (inactive) | –
4 | C=C1C(=O)OC2/C=C(\C)CC3C=C(CC/C=C(\C)CCC12)C(=O)O3 (stereo unspecified) | -5.73% [at 38.5 µM] (inactive) | –
5 | CCC(CC)C(c1ccc(Nc2nc3ccccc3s2)cc1)n1cncn1 (stereo unspecified) | – | 22.4 µM (active)
6 | C=C1/C(=C/C=C2\CCC[C@]3(C)[C@@H]([C@H](C)CC[C@@H](O)C(C)(C)O)CC[C@@H]23)C[C@@H](O)C[C@@H]1O | -12.2% (inactive) | –

System: not listed separately
Assay: Drug repurposing screens with cells derived from glioblastoma tumor samples (AID 1345199); note: nearly all actives have a fitted effect of over 40% in size
Conditions: GBM patient neurospheres viability, ATP luminescence, 48 h; at 45.9 µM (top of the series); tumour line B
How it was run: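 Primary testing used CD133+ neurospheres from four GBM patients, seven concentrations, 48 h exposure and ATP-based viability; confirmation added three slower-growing patient lines.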

Row | SMILES | activity, negative = cell killing
7 | O=C(CCCN1CCC(n2c(=S)[nH]c3ccccc32)CC1)c1ccc(F)cc1 | -28.9% (inactive)
8 | CCCCCCCCCCCCCCCC(=O)O[C@@H]1CC(C)=C(/C=C/C(C)=C/C=C/C(C)=C/C=C/C=C(C)/C=C/C=C(C)/C=C/C2=C(C)C[C@@H](OC(=O)CCCCCCCCCCCCCCC)CC2(C)C)C(C)(C)C1 | -12.7% (inactive)
9 | Cc1cccc(C)c1N(CCCc1cccnc1)C(=O)C(C)N (stereo unspecified) | -3.85% (inactive)
10 | CCC(C)C(C(=O)OCC[N+](C)(CC)CC)c1ccccc1 (stereo unspecified) | -18.7% (inactive)
11 | NCCCNCCCCNC(=O)C(O)NC(=O)CCCCCCN=C(N)N (stereo unspecified) | -10.7% (inactive)
12 | Cc1cc(-n2c(=O)[nH]c(=O)n(C)c2=O)ccc1Oc1ccc(S(=O)(=O)C(F)(F)F)cc1 | -20.8% (inactive)

Same assay, conditions: GBM patient neurospheres viability, ATP luminescence, 48 h; at 45.9 µM (top of the series); tumour line D

Row | SMILES | activity, negative = cell killing
13 | CO[C@@H]1[C@@H](O[C@@H]2O[C@H](C)[C@@H](O[C@H]3C[C@@](C)(O)[C@@H](OC(=O)CC(C)C)[C@H](C)O3)[C@H](N(C)C)[C@H]2O)[C@@H](CC=O)C[C@@H](C)[C@@H](O)/C=C/C=C/C[C@@H](C)OC(=O)C[C@H]1O | -21.1% (inactive)
14 | Cc1cccc(C)c1N(CCCc1cccnc1)C(=O)C(C)N (stereo unspecified) | -15.3% (inactive)
15 | CCC(C)C(C(=O)OCC[N+](C)(CC)CC)c1ccccc1 (stereo unspecified) | -27.8% (inactive)
16 | CCOC(=O)COc1ccc2c(=O)cc(-c3ccccc3)oc2c1 | -18.4% (inactive)
